# Results reported in ChEMBL document CHEMBL4513146, “CO-ADD screening of Karazin Kharkiv National University (Ukraine) compounds”.
# Results with a measured potency or affinity are listed apart.
# Columns and labels:
# Klebsiella pneumoniae = details: Concentration 32 ug.mL-1;; ASSAY_TEST Inhibition of Bacterial Growth; detection method Absorption (OD600); MEDIA CAMHB; plate type 384well; NBS; CORNING #3640; time 18 hr
# Candida albicans = details: Concentration 32 ug.mL-1; ASSAY_TEST Inhibition of Fungal Growth; detection method Absorption (OD530)
# Cryptococcus neoformans = details: Concentration 32 ug.mL-1; ASSAY_TEST Inhibition of Fungal Growth; detection method Resazurin; Absorption (OD600-OD570); plate type 384well; NBS; CORNING #3640
SMILES,Inhibition (Klebsiella pneumoniae) [%],Inhibition (Candida albicans) [%],Inhibition (Cryptococcus neoformans) [%]
COc1ccc(-c2cc3c4nnc(SCC(=O)Nc5cc(Cl)ccc5C)n4ccn3n2)cc1,0.68,28.62,-34.55
CCOc1ccc(NC(=O)CSc2nnc3c(=O)n(-c4ccc(OCC)cc4)ccn23)cc1,13.96,2.39,-11.05
COc1cccc(NC(=O)Cn2nc3c4cc(-c5ccc(Cl)cc5)nn4ccn3c2=O)c1,8.34,4.47,-4.67
CSc1ccc(CNC(=O)Cn2nc3c(N4CC(C)CC(C)C4)nccn3c2=O)cc1 (stereo not drawn),6.58,0.13,-5.38
O=C(Cn1nc2c(Oc3ccccc3)nccn2c1=O)Nc1ccccc1C(F)(F)F,6.19,0.13,-8.9
O=C(Cn1nc2c(N3CCOCC3)nccn2c1=O)NCc1cc(F)cc(F)c1,6.28,4.54,-8.22
Cc1[nH]c2ccccc2c1C(=O)CSc1nnc2c(=O)n(-c3ccc(F)c(F)c3)ccn12,14.26,1.72,-11.39
Cc1cccc(C)c1NC(=O)Cn1nc2ccc(SCc3ccc(Cl)cc3)nn2c1=O,-2.95,27.65,-10.13
Cc1ccc(C)c(Cn2nc3c(=O)n(-c4ccc(C)c(C)c4)ccn3c2=O)c1,6.6,1.95,-10.52
Cc1ccc(NC(=O)Cn2nc3ccc(SC(C)C)nn3c2=O)c(C)c1,11.09,2.8,-5.46
O=c1n(Cc2cccc(C(F)(F)F)c2)nc2c(S(=O)(=O)N3CCCCCC3)cccn12,7.16,2.16,-9.24
Cc1c(Cl)cccc1-n1ccn2c(=O)n(Cc3c(F)cccc3Cl)nc2c1=O,1.26,11.96,-12.75
CCc1ccc(N(Cc2cc(F)cc(F)c2)S(=O)(=O)c2cccn3c(C)nnc23)cc1,2.59,0.73,-2.77
O=C(Cn1nc2c(SC3CCCCC3)nccn2c1=O)Nc1cccc(Cl)c1,-2.02,27.21,-17.97
Cc1ccc(Cl)cc1NC(=O)CSc1nnc2c(=O)n(-c3ccccc3)ccn12,9.22,2.4,-17.19
COc1ccc(-c2cc3c4nn(CC(=O)Nc5ccc(OC)c(OC)c5)c(=O)n4ccn3n2)cc1,11.9,-0.77,-19.32
COc1ccc(N(Cc2cccc(C)c2)S(=O)(=O)c2ccc3nnc(C)n3c2)cc1,7.11,0.04,-1.35
CCCN(C)c1nccn2c(=O)n(CC(=O)Nc3ccc(F)cc3)nc12,16.44,1.98,-8.83
CCOc1ccc(-n2ccn3c(SC(C)C(=O)Nc4ccc5c(c4)OCCO5)nnc3c2=O)cc1 (stereo not drawn),14.39,0.98,-16.53
Cc1ccc(-c2ccc3nn(CC(=O)Nc4ccc(Br)cc4)c(=O)n3n2)cc1C,12.28,10.19,-18.48
O=c1c2nn(Cc3cccc(F)c3)c(=O)n2ccn1-c1ccccc1,3.5,1.62,-10.61
